Compound activity as filed in PubChem.
CBX7 AlphaScr = CBX7 inhibition, primary AlphaScreen. AlphaScreen His6-CBX7 / biotin-H3K27me3 peptide binding; stronger effect = lower value. hit rate 1.1% among 66,000. AID 1224903. normalised signal (fraction of DMSO) (no concentration beside the values). O95931; in the data active = normalised signal below about 0.5
Target sequence (O95931 whole entry, looked up): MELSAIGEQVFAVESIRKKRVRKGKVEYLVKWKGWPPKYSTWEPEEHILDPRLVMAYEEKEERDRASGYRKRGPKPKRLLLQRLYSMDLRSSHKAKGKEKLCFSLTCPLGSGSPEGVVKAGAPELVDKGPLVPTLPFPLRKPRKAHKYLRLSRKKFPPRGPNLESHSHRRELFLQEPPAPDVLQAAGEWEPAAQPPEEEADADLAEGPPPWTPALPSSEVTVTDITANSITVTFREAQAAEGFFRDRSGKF
* hit, by the source's call; ! = not active in a repeat. This is one part of a sample in which hits are shown more often than they occur.

SMILES	CBX7 AlphaScr
O=C(c1ccc(C#Cc2ccccc2)o1)N1CCN(c2ccccn2)CC1	0.45*
COc1ccc(CN(C)CCc2ccccn2)cc1	0.69
COc1cc(Nc2nc(-c3ccc(CC(C)C)cc3)cs2)c(OC)cc1Cl	0.48*
Cc1cccc(-c2nc(CN3CCCC(C(=O)NCc4ccccc4Cl)C3)c(C)o2)c1 (stereo not given)	0.96
C=CCc1cc(C)ccc1OCC(O)CN1CCOCC1 (stereo not given)	0.82
CC(NC(=O)c1ccc2c(c1)OCO2)C(c1cccs1)N1CCN(c2ccccc2F)CC1 (stereo not given)	0.92
Cc1ccccc1Nc1c(-c2ccccn2)nc2cnccn12	0.8
COc1ccc(-c2nnc(NC(=O)c3ccc(S(=O)(=O)N4CCCC4)cc3)o2)cc1	0.56
CCOC(=O)c1ccc(Nc2nc(-c3cc4cc(OC)ccc4oc3=O)cs2)cc1	1.1
O=C(O)c1c(Nc2nnc(-c3ccncc3)s2)sc2c1CCCC2	1.1
Cc1cccc(CN2C(=O)c3ccccc3S(=O)(=O)c3ccc(C(=O)NC4CC4)cc32)c1	1.1
CN(C)S(=O)(=O)c1ccc(C(=O)Nc2c(C(N)=O)oc3ccccc23)cc1	1.1
CCC(=O)Nc1nc(C)c(-c2csc(Nc3ccccc3OC)n2)s1	0.83
CC(C)c1ccc2oc(-c3ccc(NC(=O)c4ccccc4F)cc3)nc2c1	1
COc1ccc(OCCCCCCc2c(C)n[nH]c2C)cc1	0.43*
Cn1cnc2cc(NCc3ccc(Br)cc3)ccc21	0.91
CN(C1CCCCC1)S(=O)(=O)c1ccc(C(=O)Nc2nnc(-c3ccccc3Cl)o2)cc1	0.91
Cc1ccc(Nc2c(-c3ccc(Cl)cc3)nc3cc(C)ccn23)cc1	1
COc1ccc(C(=O)Nc2cccc(-c3nc4ccccc4o3)c2)cc1OC	1.3
CCOc1cc2c(cc1OCC)C1C(C(=O)Nc3ccccc3F)c3ccccc3C(=O)N1CC2 (stereo not given)	1
COc1ccc(CCNc2nc(-c3sc(N)nc3C)cs2)cc1OC	0.35*
CCCCN(C)S(=O)(=O)c1ccc(C(=O)Nc2nc(-c3ccncc3)cs2)cc1	1
CCC(=O)Nc1nonc1-c1nc2ccccc2n1Cc1ccc(F)cc1Cl	0.96
COCCn1c(SCC(=O)Nc2ccc(Cl)c(Cl)c2)nnc1-c1c[nH]c2ccccc12	0.93
COc1ccc(-n2nc3c(c2NC(=O)c2ccccc2C)CS(=O)(=O)C3)cc1	0.97
SMILES	CBX7 AlphaScr
CCN(CCCNC(=O)CCCN1C(=O)COc2ccc(C)cc21)c1cccc(C)c1	0.85
O=C(CN1CCN(Cc2ccccc2Cl)C1=O)N1CCC2(CC1)OCCO2	0.99
COc1ccc(CNC(=O)C2c3ccccc3C(=O)N3CCc4ccccc4C23)cc1 (stereo not given)	0.94
Cc1ccnc(Nc2nc(-c3ccc(C(C)C)cc3)cs2)c1	0.87
COc1cc2c(C(=O)NCCc3ccc(Cl)cc3)cn(C)c(=O)c2cc1OC	1.1
O=C(Nc1nnc(CCS(=O)(=O)c2ccc(Br)cc2)s1)C1CCCCC1	1
COc1ccc(-c2nc(-c3ccccc3)c(-c3cccs3)[nH]2)cc1O	0.88
COc1cc2c(C(=O)Nc3ccc(F)cc3)cn(C)c(=O)c2cc1OC	1
CCc1ccc(NC(=O)C2CCCN2S(=O)(=O)c2ccc3c(c2)CCC(=O)N3)cc1 (stereo not given)	0.99
COc1ccc(OC)c(NC(=O)c2c(NCc3ccc(OC)c(OC)c3)sc3c2CCC3)c1	0.71
COc1ccc(OC)c(NCC(O)Cn2c3ccccc3c3ccccc32)c1 (stereo not given)	0.3*
CCC1=Nc2cc(C(=O)NCCCN3CCc4ccccc4C3)ccc2Sc2ccc(C)cc21	0.81
Oc1ccccc1-c1nc(-c2ccc(F)cc2)c(-c2ccc(F)cc2)[nH]1	0.7
COC(=O)c1ccc(-n2c(/C=C\c3ccc(F)c(F)c3)nc3ccccc3c2=O)cc1	1.1
Cc1ccc(NC(=O)CCc2nnc3ccc(N4CCN(c5cccc(C)c5)C(C)C4)nn23)cc1 (stereo not given)	0.91
Clc1ccc(-c2csc(Nc3ccc4c(c3)OCO4)n2)cc1	0.64
COc1ccc(OCc2nc(C#N)c(N3CCCCCC3)o2)cc1	0.58
COc1ccccc1CNC(=O)C1CCN(S(=O)(=O)c2cnc[nH]2)CC1	0.87
O=C(Nc1ccc(F)cc1F)C(Cc1ccccc1)N1C(=O)c2ccccc2C1=O (stereo not given)	1.3
CCOc1ccc(C2NCCc3c2[nH]c2ccccc32)cc1 (stereo not given)	0.72
COc1ccc(C2(C)CCc3oc4ccc(C)cc4c3-c3oc(C)cc32)cc1 (stereo not given)	0.93
Cc1cc2ncn(CC(O)COCC3CC=CCC3)c2cc1C (stereo not given)	0.65
Cc1ccc(-c2csc(N3CCN(Cc4ccc5c(c4)OCO5)CC3)n2)cc1	0.88
Cc1ccc(C)c(NCC(O)Cn2c3ccccc3c3ccccc32)c1 (stereo not given)	0.68
O=C(c1ccc(F)cc1)N1CCN(c2ccc3nnc(-c4ccc(F)cc4)n3n2)CC1	1
SMILES	CBX7 AlphaScr
CCOc1ccc(Nc2nc(-c3ccccn3)cs2)cc1	0.018*
COc1cccc(NC(=O)C(=O)NCCCn2ccnc2)c1	0.87
CN(c1ccccc1)S(=O)(=O)c1ccc(C(=O)Nc2nnc(C3CC3)o2)cc1	0.55
Cc1ccn2c(Nc3ccc4c(c3)OCO4)c(-c3ccsc3)nc2c1	0.91
O=C1C2=C(Nc3ccccc3SC2c2cccs2)c2ccccc21 (stereo not given)	0.4*
Cc1cccc(-c2nc(CSCC(=O)NCc3ccc4c(c3)OCO4)c(C)o2)c1	0.85
